# Compound activity as filed in PubChem.
# Pf growth 48h = P. falciparum growth inhibition at 48 hours (one generation). P. falciparum luciferase growth in erythrocytes, 48 h. Potency, µM (series often up to 28.7 µM), most hits filed as inhibitors. 310,000 compounds, 5.9% hits. AID 504832
#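 Read-out is firefly luciferase luminescence from an integrated reporter in P. falciparum, so falling signal marks reduced parasite growth. Infected erythrocytes were at 2% hematocrit and 0.1% parasitemia (final) in Albumax-supplemented RPMI 1640.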
# Pf growth 96h = P. falciparum growth inhibition at 96 hour, primary screen for plastid delayed-death inhibitors | P. falciparum luciferase reporter growth, 96 h | Potency, µM (titrated, usually from 28.7 µM), usual class: inhibitors | 320,000 compounds, 6.9% hits | AID 504834
#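 P. falciparum expressing integrated firefly luciferase, in erythrocytes at 2% hematocrit, 0.05% parasitemia, incubated with compounds 96 h at 37 C, 5% CO2. Growth inhibition read as loss of luminescence; two-generation exposure targets delayed-death apicoplast inhibitors.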
# SARS PLpro yeast = inhibitors of SARS-CoV papain-like protease in yeast | S. cerevisiae expressing SARS-CoV PLpro, growth rescue | Potency, µM (top dose mostly 32.9 µM), hits mostly activators | 330,000 compounds, 0.19% hits; calls by dose curve; note: nearly all actives have a fitted effect of over 55% in size
# AMA1-RON2 inh = disrupts binding of P. falciparum AMA1 to RON2; AlphaScreen AMA1-biotinylated RON2 peptide binding; Potency, µM (titrated, usually from 58.2 µM), actives largely listed as inhibitors; 360,000 compounds, 0.2% hits; note: nearly all actives have a fitted effect of over 45% in size
#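 AMA1 (3D7) with his tag at 25 nM final met compounds first, then biotinylated RON2 peptide at 25 nM; detection used donor plus acceptor beads, 10 µg/mL apiece, read by AlphaScreen after 30 min at room temperature.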
# Numbers stand for hits; . = inactive; ? = inconclusive; / = no result shown; [ ] = remark or other dose. In the library only some 9.4% were active in any assay of this set; here they are far more common. Unless noted, calls come from the whole dose curve; as a rule, active = well fitted curve in the direction sought with a large enough effect; inconclusive = small, poorly fitted or top-dose-only effect, or another doubt; inactive = no such curve, though single readings can be large; an effect the other way counts as inactive or inconclusive.
SMILES,Pf growth 48h,Pf growth 96h,SARS PLpro yeast,AMA1-RON2 inh
CC1(C)OC2C(CO)OC(n3cnc4c(=S)nc[nH]c43)C2O1 (configuration not stated),.,.,.,.
O=C(CCCCCC(=O)N(CCO)CCO)N(CCO)CCO,13.1µM,/,.,.
Cc1ccc(CN2C(=O)C3CCCN3c3ccc(C#N)cc32)cc1 (configuration not stated),?,1.65µM,.,/
CC1CCN(C(=O)c2[nH]cnc2C(=O)NCCCCCNC(=O)OC(C)(C)C)CC1,.,?,.,.
CCNC(=O)c1oc2c(c1C)C(=O)CC(C)(C)C2,/,.,.,.
O=C(NCc1ccc(F)cc1)c1cc(C2CCCCN2S(=O)(=O)Cc2ccccc2)on1 (configuration not stated),/,/,/,.
Cc1cc(C)c2[nH]c(=O)c(C(c3nnnn3Cc3ccc4c(c3)OCO4)N3CCC(C)CC3)cc2c1 (configuration not stated),13.1µM,/,.,.
C[C@@H](C(=O)N[C@@H](Cc1ccccc1)C(=O)O)n1nnc2ccccc2c1=O,.,.,.,.
Cc1ccc2[nH]c(=O)c(C(c3nnnn3C3CCCC3)N(Cc3cccnc3)Cc3ccco3)cc2c1 (configuration not stated),?,/,.,.
CC1=C(C(=O)Nc2ccccc2)C(c2ccc(C)o2)n2c(s/c(=C\c3ccco3)c2=O)=N1 (configuration not stated),13µM,?,.,.
Cc1ccccc1NC(=S)c1nc2ccccc2[nH]1,3.29µM,.,/,.[11.6 µM]
N/C(=N\OC(=O)N1CCOCC1)c1ccc(Br)cc1,?,.,.,.
CN1C(=O)/C(=C\N2CCc3ccccc32)C(=O)NC1=S,.,9.3µM,.,.[2.32 µM]
O=C(CCCCl)NC1=NN(c2ccccc2)C(=O)C1,.,.,.,.
CC1=C(CO)C(=O)OC([C@@H](C)C2CC[C@H]3C4C[C@H]5O[C@]56[C@@H](O)C=CC(=O)[C@]6(C)C4CC[C@]23C)C1 (some centres not stated),8.3µM,.,.,.
COc1ccccc1C1C(C(C)=O)=C(C)N=c2s/c(=C\c3cc(OC)c(OC)c(OC)c3)c(=O)n21 (configuration not stated),9.3µM,?,.,.
CCCC(=O)Nc1ccc(Sc2ccc([N+](=O)[O-])cc2)cc1,12µM,15µM,.,.
OCC1OC(n2cnc3c(=S)nc[nH]c32)C(O)C1O (configuration not stated),?,9.5µM,/,/
COc1cc(-c2nc3c4ccccc4nc(=S)n3[nH]2)cc(OC)c1OC,?,.,.,.
CC(C)(C)OC(=O)NCCCC[C@H](NC(=O)c1nc[nH]c1C(=O)N[C@@H](CCCCNC(=O)OC(C)(C)C)C(=O)OC(C)(C)C)C(=O)OC(C)(C)C,2.1µM,1.7µM,.,.
O=C(c1ccco1)N(CCO)Cc1cc2cc3c(cc2[nH]c1=O)OCO3,.,.,.,.
Cc1cccc(C)c1NC(=O)C1CCCN1S(=O)(=O)c1ccc(-c2ccc(=O)[nH]n2)s1 (configuration not stated),?,?,.,.
Cc1cccc(C)c1NC(=S)N1CCC(N(C)CC2CCCO2)CC1 (configuration not stated),/,?,.,.
COc1cc(C)c(CN2CC=C(c3ccc(F)cc3)CC2)cc1C,.,12µM,.,?
O=C(O)C1Nc2c(Cl)cc(Cl)c(Cl)c2C2C=CCC12 (configuration not stated),/,/,/,.
SMILES,Pf growth 48h,Pf growth 96h,SARS PLpro yeast,AMA1-RON2 inh
Cc1cc(CC(=O)O)c(C)n1-c1ccc(Cl)cc1,?,11µM,/,/
Clc1ccc(CSc2nnc(-c3c[nH]c4ccccc34)o2)cc1,.,/,.,.
COc1ccc(Cc2nn3c(-c4ccccc4OC)nnc3s2)cc1,9.3µM,?,.,.
CC(C)n1ncc2c(C(=O)Nc3cccc(S(=O)(=O)N(C)C)c3)cc(C3CC3)nc21,11.7µM,?,.,.[11.6 µM]
C=CCc1cccc(C2Nc3ccccc3C(=O)N2O)c1O (configuration not stated),.,.,.,.
O=C(OCC1COc2ccccc2O1)c1c(F)cccc1F (configuration not stated),4.1µM,?,.,.
CCCCOc1ccc(C(=O)NNC(=S)NC(=O)CC)cc1,6.6µM,?,.,.
CCN(CC)C(=O)CSc1nnc2nnc3cc(C)ccc3n12,?,.,.,.
COc1ccc(C(=O)Nc2c(N)nc(SCC(=O)Nc3ccc(NC(C)=O)cc3)[nH]c2=O)cc1OC,.,10µM,.,.
N#Cc1ccc(C23CC4(C2)[C@H](CN(Cc2ccc(-c5ccccc5)cc2)[C@@H]4c2ccccc2)C3c2ccccc2)cc1 (some centres not stated),.,?,.,.
COc1ccc(C2(c3ccc(OC)cc3)NC(=O)N(CC(=O)N(C)C3CCC(C)CC3)C2=O)cc1 (configuration not stated),10µM,?,.,.[11.6 µM]
NNC(=O)c1nn(-c2ccc(Cl)cc2)cc1O,9.3µM,?,.,.
C/C(CCN1CCc2nc(-c3ccccc3)c(-c3ccccc3)cc2C1)=N\O[C@H](C)c1cn([C@H](CO)Cc2ccccc2)nn1,9.3µM,13µM,.,/
COc1ccc(CSc2nnc3[nH]c(=O)cc(N)n23)cc1,.,.,.,.
CC[n+]1c(C)cc2c(sc3ccccc32)c1C,?,?,.,.
COc1ccc(N2CC(C(=O)NCc3ccccc3)CC2=O)cc1 (configuration not stated),.,/,.,.
CCN1C(=O)c2ccc(-c3nc4ccccc4c(=O)o3)cc2C1=O,.,.,.,.
Cn1c(N2CCN(c3ccccn3)CC2)nc2c1c(=O)n(Cc1ccc(Cl)cc1)c(=O)n2C,12µM,/,.,.
O=C(NCCCN1CCN(CCCNC(=O)c2cc([N+](=O)[O-])ccc2Cl)CC1)c1cc([N+](=O)[O-])ccc1Cl,4.7µM,?,.,.
CCn1ncc([N+](=O)[O-])c1C(=O)Nc1cc(C)on1,.,.,.,.
CCOc1ccc(C(=O)Nc2ccc(-c3nc4ccccc4[nH]3)cc2)cc1[N+](=O)[O-],1.9µM,.,.,.
CN(Cc1ccccc1)C(=O)COC(=O)c1cc(S(=O)(=O)N(C)C)ccc1N1CCCC1,9.28µM,11.7µM,.,.
C=C(C)CSc1cc(C)nc2c(-c3ccccc3)c(C)nn12,6.6µM,10µM,.,.
Cc1cc(C)n(-c2nc(C)nc(NCc3ccccc3)n2)n1,.,.,.,.
N/C(Cc1ccc([N+](=O)[O-])cc1)=N\OC(=O)CC1CCCCC1,13µM,?,.,.
SMILES,Pf growth 48h,Pf growth 96h,SARS PLpro yeast,AMA1-RON2 inh
COc1cccc(C2C(C(=O)Nc3ccccc3)=C(C)N=c3s/c(=C/c4ccc(OCC(=O)O)cc4)c(=O)n32)c1 (configuration not stated),7.4µM,1.2µM,.,.
CC(C)(C)NC1=NCCNC(c2ccccc2)=C1,/,/,/,.
CCOc1ccc(NCc2nc3ccccc3n2CCOc2ccccc2)cc1,.,6.6µM,.,14µM
COc1ccc(CNC(=O)c2cc(C3CC3)nc3c2cnn3C(C)C)cc1OC,.,?,.,.
COc1ccc(CC(=O)Nc2cccc(C(=O)Nc3cccc(C)c3)c2)cc1,?,?,.,/
COc1cc(NC2c3ncccc3C(=O)N2Cc2ccco2)cc(OC)c1 (configuration not stated),?,3.7µM,.,.
CC(=O)N1CCN(C(=O)c2ccc(-n3c(C)ccc3C)cc2)CC1,?,?,.,.
NS(=O)(=O)c1ccc(NCc2ccccc2OCc2ccccc2F)cc1,.,.,.,.
CCOC(=O)c1c(C=O)c(C)n(Cc2ccc(C)cc2)c1C,/,?,.,.
CCOc1ccc(S(=O)(=O)NC(C)C(=O)NC2CCCC2)cc1 (configuration not stated),.,?,.,.
